This note sets out measurements from PubChem BioAssay (NCI).

The structures appear in SMILES notation. This is part of a sample that, as a whole, favours compounds with a hit. Of some 83,000 tested, about 20% had one in any assay.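 In brief: 96-well plates, 48 h treatment, single concentration, percent growth endpoint.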 Unmarked numbers belong to inactive results. Calls of active or inactive are those of the source. How the source made its calls: active means growth percent below 10; inactive means the rest.

Test systems include NCI-H23 lung; NCI-H226 lung; NCI-H322M lung; HOP-62 NSCLC; NCI-H460 lung; HOP-92 NSCLC; NCI-H522 lung; A549/ATCC NSCLC; 786-0 renal; COLO 205 colon; DU-145 prostate; K-562 leukemia; MALME-3M melanoma; MDA-MB-231 breast; RXF 393 renal; SF-268 CNS; SF-295 CNS; SF-539 CNS; UACC-257 melanoma; M14 melanoma.
What all share (assay): NCI-60 one-dose screen, 48 h (100 = growth as untreated, 0 = no growth, -100 = all killed)
What all share (settings): 10 µM unless noted

For the molecule `CCOC(=O)[C@@H](C)C[C@H](Cc1ccccc1)NC(=O)c1csc([C@@H](C[C@H](C(C)C)N(C)C(=O)[C@@H](NC(=O)[C@H]2C[C@H](O)CCN2C)C(C)C)OC(C)=O)n1`, the growth is 30.7% in the experiment on NCI-H23 lung; -29.5% (active) with NCI-H226 lung; 43.3% in the experiment with NCI-H322M lung; 10.7% in the experiment on HOP-62 NSCLC; 5.02% (active) with NCI-H460 lung; 26.3% with HOP-92 NSCLC. The growth was -39% (active) in the experiment with NCI-H522 lung; 13.5% in the experiment on A549/ATCC NSCLC; 11.2% with 786-0 renal; -61.4% (active) with COLO 205 colon; 0.421% (active) in the experiment with DU-145 prostate; 6.81% (active) in the experiment with K-562 leukemia. Moreover, the growth in the experiment with MALME-3M melanoma was 35.1%; in the experiment with MDA-MB-231 breast it was 14.5%; in the experiment with RXF 393 renal it was 42.1%; in the experiment on SF-268 CNS it was 24.6%; in the experiment on SF-295 CNS, -6.17% (active); with SF-539 CNS, -18.5% (active). In addition, the growth was 58.5% in the experiment on UACC-257 melanoma and -13% (active) in the experiment on M14 melanoma.

As to `O=C(CC1(O)C(=O)N(Cc2ccccc2)c2ccccc21)c1ccc(C(=O)NCC2CCC3(CC2)OOC2(CCCCC2)OO3)cc1` (stereo not given), the growth in the experiment on NCI-H23 lung is -72.2% (active); in the experiment on NCI-H226 lung, -34.8% (active); in the experiment on NCI-H322M lung, 65.2%; with HOP-62 NSCLC, -48.2% (active); with NCI-H460 lung it was -51.4% (active); in the experiment with HOP-92 NSCLC it was -72% (active). In addition, the growth in the experiment with NCI-H522 lung is -28% (active); with A549/ATCC NSCLC, -53.6% (active); with 786-0 renal, -73.1% (active); in the experiment on COLO 205 colon, -52.9% (active); in the experiment on DU-145 prostate, -100% (active); with K-562 leukemia it was -48.3% (active). The growth was -73% (active) in the experiment with MALME-3M melanoma; -65.8% (active) with MDA-MB-231 breast; -81% (active) in the experiment on RXF 393 renal; -62% (active) in the experiment with SF-268 CNS; 10.7% in the experiment with SF-295 CNS; -83.2% (active) with SF-539 CNS. The growth in the experiment on UACC-257 melanoma was -21% (active); in the experiment with M14 melanoma, 13.1%.

As to `C/C(=C\c1ccn(-c2ccc(N)c(F)c2)n1)[C@@H]1C[C@@H]2O[C@]2(C)CCC[C@H](C)[C@H](O)[C@@H](C)C(=O)C(C)(C)[C@@H](O)CC(=O)O1`, the growth was 30.4% with NCI-H23 lung; 50.9% in the experiment with NCI-H226 lung; 25.7% in the experiment with NCI-H322M lung; 38.1% in the experiment with HOP-62 NSCLC; 15.9% with NCI-H460 lung; 53.2% in the experiment with HOP-92 NSCLC. Moreover, the growth in the experiment on NCI-H522 lung was 18.7%; with A549/ATCC NSCLC it was 26.5%; with 786-0 renal, 25.3%; in the experiment with COLO 205 colon, -8.2% (active); in the experiment with DU-145 prostate, -26% (active); in the experiment with K-562 leukemia, 10.5%. Moreover, the growth in the experiment with MALME-3M melanoma is 46.3%; in the experiment with MDA-MB-231 breast, 19.6%; with RXF 393 renal, 0.639% (active); in the experiment with SF-268 CNS, 30%; with SF-295 CNS, 17.1%; with SF-539 CNS it was -26.4% (active). Moreover, the growth was 68.7% in the experiment on UACC-257 melanoma and 13.3% in the experiment on M14 melanoma.

With `OCCNC(Cc1ccccc1)c1ccc2c(c1)OCO2` (stereo not given), the growth is 100% in the experiment with NCI-H23 lung; 96.5% with NCI-H226 lung; 98.4% with NCI-H322M lung; 77.7% in the experiment on HOP-62 NSCLC; 106% in the experiment with NCI-H460 lung; 73.1% with HOP-92 NSCLC. Further, the growth was 67.5% in the experiment on NCI-H522 lung; 90.8% with A549/ATCC NSCLC; 95.5% with 786-0 renal; 91% in the experiment on COLO 205 colon; 101% with DU-145 prostate; 84.1% in the experiment on K-562 leukemia. Moreover, the growth in the experiment on MALME-3M melanoma is 90.8%; with MDA-MB-231 breast, 98.7%; in the experiment with RXF 393 renal, 109%; with SF-268 CNS, 97.9%; in the experiment with SF-295 CNS, 90%; in the experiment on SF-539 CNS, 104%. Besides, the growth in the experiment with UACC-257 melanoma is 90.1%; in the experiment with M14 melanoma it was 88.5%.

As to `COc1ccc(/C(C)=C(\c2ccc(OCCN3CCOCC3)cc2)c2ccc(OC(=O)Cc3ccccc3)cc2)cc1`, the growth is 95.1% in the experiment on NCI-H23 lung; 110% in the experiment on NCI-H226 lung; 111% in the experiment on NCI-H322M lung; 108% in the experiment on HOP-62 NSCLC; 110% in the experiment on NCI-H460 lung; 105% with HOP-92 NSCLC. Further, the growth with NCI-H522 lung was 94.9%; with A549/ATCC NSCLC, 94.3%; in the experiment on 786-0 renal, 104%; with COLO 205 colon, 109%; with DU-145 prostate it was 102%; in the experiment with K-562 leukemia, 91%. The growth in the experiment with MALME-3M melanoma was 104%; in the experiment on MDA-MB-231 breast, 109%; in the experiment on RXF 393 renal, 111%; with SF-268 CNS, 100%; in the experiment on SF-295 CNS, 108%; in the experiment with SF-539 CNS it was 112%. Further, the growth was 109% in the experiment with UACC-257 melanoma and 104% in the experiment on M14 melanoma.

For `Nc1ncnc2n[nH]nc12`, the growth in the experiment on NCI-H23 lung was 72.7%; with NCI-H226 lung, 72.3%; in the experiment with NCI-H322M lung it was 42.3%; with HOP-62 NSCLC it was 40%; in the experiment on NCI-H460 lung, 95.1%; with HOP-92 NSCLC it was 77.3%. Also, the growth in the experiment on NCI-H522 lung is 34%; with A549/ATCC NSCLC, 73.4%; in the experiment on 786-0 renal, 56.2%; with COLO 205 colon, 70.5%; with DU-145 prostate, 57%; in the experiment with K-562 leukemia, 59.6%. In addition, the growth in the experiment with MALME-3M melanoma is 55.1%; with MDA-MB-231 breast it was 74.9%; with RXF 393 renal it was 75.8%; with SF-268 CNS, 81%; with SF-295 CNS it was 53.5%; with SF-539 CNS, 86.8%. Further, the growth in the experiment with UACC-257 melanoma was 58.1%; with M14 melanoma it was 39.8%.

In the case of `CO[C@H]1CC[C@@]2(C)C(=CC[C@@H]3[C@@H]2CC[C@]2(C)C(=O)C(=O)C[C@@H]32)C1`, the growth with NCI-H23 lung was 99.5%; in the experiment with NCI-H226 lung it was 96.1%; in the experiment on NCI-H322M lung it was 120%; in the experiment with HOP-62 NSCLC, 106%; with NCI-H460 lung, 102%; in the experiment with HOP-92 NSCLC, 83.7%. Moreover, the growth was 98% in the experiment with NCI-H522 lung; 111% in the experiment on A549/ATCC NSCLC; 107% in the experiment on 786-0 renal; 118% in the experiment with COLO 205 colon; 116% in the experiment with DU-145 prostate; 101% with K-562 leukemia. For the same molecule, the growth in the experiment with MALME-3M melanoma is 111%; in the experiment on MDA-MB-231 breast, 103%; in the experiment with RXF 393 renal, 26.3%; in the experiment on SF-268 CNS, 103%; in the experiment with SF-295 CNS, 110%; with SF-539 CNS it was 104%. In addition, the growth in the experiment with UACC-257 melanoma was 120%; in the experiment on M14 melanoma, 102%.
